This is one part of a sample in which hits are shown more often than they occur.
Tgondii IFNg: T. gondii growth inhibition with IFN-gamma, primary screen, cell-based. activity change, negative = inhibition, % (no concentration beside the values). Toxoplasma gondii growth in IFN-gamma-treated host cells; active compounds read low. actives 3.8% (n = 69,000); in the data active = activity change below about -70%, passing the limit was not always enough;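 also: host cells are HeLa cells infected with Toxoplasma gondii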
Numbers without * were called inactive; i = inactive.

SMILES | Tgondii IFNg
Cc1cc(C)cc(NC(=S)Nc2ccc(Oc3ccc(OC(F)(F)F)cc3)cc2)c1 | -106*
Cc1cc(C)cc(NS(=O)(=O)c2cc3c4c(c2)CCN4C(=O)CC3)c1 | -79*
CN(C)C1CCN(Cc2cccs2)C(C(=O)O)C1 (stereo unspecified) | 51
CCn1cc2c(n1)C(COC)CN(S(=O)(=O)c1cccc(C)c1)C2 (stereo unspecified) | 42
COc1ccc(OS(=O)(=O)c2ccc(S(=O)(=O)NCc3ccccc3)cc2)cc1 | 2
Cc1c(CN(C)C(=O)c2cccc(C#CC(C)(C)O)c2)cnn1C | -1
CC(=O)CC1N(Cc2ccccc2)C(=O)C2N(C3CCCCC3)C(=O)C3CC(=O)OC312 (stereo unspecified) | 107
c1ccc(Cc2nc(CCOc3ccccc3)n[nH]2)cc1 | 164
CCN1C(=O)CCC12CCN(c1ccc(C)nn1)CC2 | 23
Cc1nn(Cc2nc(-c3ccc(NC(=O)c4cc(F)ccc4F)cc3)oc2C)c(C)c1C | -52
COC1C2CCCC1CN(c1nncs1)C2 (stereo unspecified) | -13
CC[C@@H]1C(=O)N(C)c2cnc(Nc3ccc(C(=O)NC4CCN(C)CC4)cc3OC)nc2N1C1CCCC1 | -76*
Clc1ccc(CNc2nc(SCc3ccc(Cl)cc3)nc3ccccc23)cc1 | -48
CN(C)Cc1noc2c1CN(Cc1ccoc1)CC2 | -32
C[C@@H]1CCCCO[C@H](CN(C)CC2CC2)[C@H](C)CN([C@H](C)CO)C(=O)c2cc(NC(=O)c3ccccc3)ccc2O1 | 92
CCOc1ccccc1-c1nc(CN(c2cccc(OC)c2)S(=O)(=O)c2ccccc2)c(C)o1 | -24
O=C(c1cnc2ccccc2c1)N1CCC2(CC(=O)N(c3ccc(F)cc3)C2)C1 (stereo unspecified) | -31
CN1C[C@@H]2CC[C@H](CC1=O)N2C(=O)CCn1cncn1 | 3
CCCC(=O)N1CCc2c([nH]c3ccccc23)C1c1ccc(OCC)cc1 (stereo unspecified) | -37
Cc1cccc(NC(=O)CN(Cc2ccco2)C(=O)c2ccc(Cl)cc2)c1 | -25
CN(C)C(=O)N1CCOCC2(C1)CN(c1cnn(C)c1)C(=O)CO2 (stereo unspecified) | 9
FC(F)(F)CCN1C[C@@H]2OCCN(c3cnccn3)[C@H]2C1 | -13
Clc1ccc(CSc2nc(NCc3ccccc3)c3ccccc3n2)cc1 | -72*
CC1c2cccn2CCN1C(=O)c1cn[nH]c1-n1cnnn1 (stereo unspecified) | 0
COc1ccc(C(=O)NCCc2sc(-c3ccc(F)cc3)nc2C)c(OC)c1 | -87*
SMILES | Tgondii IFNg
Cc1nc(-c2ccccn2)nc(N2CCN(CCO)CC2)c1Cl | -14
Cc1nc(CN2CCC3(CC2)C(c2cnn(C)c2)CC(=O)N3C)cs1 (stereo unspecified) | 10
Cc1cc(C(=O)N2CCc3ccc(=O)n(CC4CC4)c3CC2)c(C)o1 | 8
Cc1cccc2cc(C#N)c(SCC(=O)N3CCCc4ccccc43)nc12 | -38
COC(=O)C1(Cc2ccccc2F)NC(=O)CC2CCC1N2Cc1ccccc1 (stereo unspecified) | -77*
CCOC(=O)c1c(NC(=O)c2ccccc2)sc(C(=O)Nc2ccccc2)c1C | 3
NCC(=O)Nc1ccc(-n2nc(C(F)(F)F)cc2-c2ccc3c(ccc4ccccc43)c2)cc1 | -87*
CCn1c(C2CCCN(C(=O)Cc3ccc4c(c3)OCO4)C2)nn(C)c1=O (stereo unspecified) | 7
COC(=O)c1c(NCc2cc(F)cc(F)c2)c2cccc(Cl)c2[nH]c1=O | -98*
CC(=O)NC1(c2ccccc2F)CCN(CC(=O)N(C)C2CCCCC2)CC1 | 9
O=C(CCN1Cc2ccccc2C1=O)Nc1cnn(Cc2ccc(F)cc2)c1 | -15
O=C(NCCc1nc2c(s1)CCCC2)c1cc(=O)c2ccccc2o1 | 4
COc1cccc(S(=O)(=O)Nc2ccc3c(c2)C(=O)N(C)C[C@H](OC)[C@@H](C)CN(Cc2ccccc2F)[C@H](C)CO3)c1 | -6
CC(C)(C)CC(Nc1nc(-c2cccnc2)nc2c1CNC2)c1cccnc1 (stereo unspecified) | -18
COc1cc(C[C@H]2C(=O)OC[C@@H]2Cc2ccc(OC)c(OC)c2)ccc1O | -27
O=C(NCc1ccccc1)c1c(O)c2cccnc2[nH]c1=O | 8
CCOC(=O)c1sc(NC(=O)CSc2n[nH]c(-c3ccccn3)n2)c(C#N)c1C | -108*
CC(C)CN1C(=O)CCC12CCC(NC(=O)c1cnccn1)CC2 (stereo unspecified) | -2
COCC#Cc1ccc2c(c1)O[C@@H](CN(C)C(=O)C1CCOCC1)[C@@H](C)CN([C@H](C)CO)S2(=O)=O | 72
O=C(CCn1ncc2c1CCCC2)N1CCCC1c1ccc(Nc2ccc(F)cn2)cn1 (stereo unspecified) | -3
CCS(=O)(=O)N1CCC2(CC1)OC(=O)C(C)=C2C(=O)NCCCN1CCCCCC1 | -1
Cc1cnn(Cc2nc(-c3ccc(NC(=O)CC4CCCC4)cc3)oc2C)c1 | -15
Clc1ccc2nc(-c3cccs3)c(NC3CCCCC3)n2c1 | 15
COc1ccc(COc2cc3oc(=O)c4cc(C(C)O)ccc4c3cc2OC)cc1 (stereo unspecified) | -6
O=C(Nc1nc(-c2ccccc2)cs1)C1CCCN1C(=O)OCc1ccccc1 (stereo unspecified) | 107
SMILES | Tgondii IFNg
COc1ccc(CNC(=O)Nc2ccc(-c3nc(-c4ccccc4)co3)cc2)cc1 | 95
Cn1c(-c2ccc(Cl)cc2)n[nH]c1=S | -97*
Cc1ccccc1CNC(=O)CN1CCCCC1CCN1CCOCC1 (stereo unspecified) | 2
COCC1(N(C)C(=O)CCNC(=O)c2ccc(F)cc2)CC1 | 0
Cc1ccc(C)c(-c2coc(-c3ccc(NC(=O)NCCc4ccccc4)cc3)n2)c1 | -1
CC(C)(C)C(=O)N1CCN(c2ccc(C(F)(F)F)cn2)CC1 | -7
O=C(O)CSc1nc2ccccc2n1Cc1ccccc1 | 13
COCC12CCCOC1CCN(S(=O)(=O)c1cccnc1)C2 (stereo unspecified) | -4
CCOC(=O)C1CCN(C(=O)c2nn(-c3ccccc3)nc2C)CC1 | -5
Cc1cccc(CC(=O)NCCc2csc(-c3ccc(Cl)cc3)n2)c1 | 36
Cc1cccc(NC(=O)c2nnn(Cc3nc(-c4ccc(OC(C)C)cc4)oc3C)c2C)c1C | -89*
CCOc1ccc(-c2nc(Cn3nnc(C(=O)Nc4ccc(Cl)c(Cl)c4)c3C)c(C)o2)cc1 | 77
O=C(c1ccc(N2CCCCC2)cc1)N1CCc2c([nH]c3ccccc23)C1c1ccccn1 (stereo unspecified) | 3
CC(=O)N1CCC2(CC1)OC(=O)C(C)=C2C(=O)NCCCN1CCOCC1 | 33
O=C(O)c1ccc2c(c1)nc(Nc1cccc(Cl)c1)c1ccncc12 | -73*
CSc1ccc(CN2CCCC(OCc3cccnc3)C2)cc1 (stereo unspecified) | 2
CC(C)(C)c1ccc(NC(=S)NCCc2ccncc2)cc1 | -12
CCN(CC)Cc1cnc2c(C(=O)N3CCC3c3cccs3)cnn2c1 (stereo unspecified) | -5
Fc1cccc2c(OC3CCN(Cc4ccccc4)CC3)cc(C(F)(F)F)nc12 | -94*
COc1coc(CN2CCCC(CCc3ccccc3C)C2)cc1=O (stereo unspecified) | -14
Cc1cc(C)n2nc(CC(=O)N3CCCC3c3nc4cc(C)c(C)cc4[nH]3)nc2n1 (stereo unspecified) | 33
O=C(Nc1ccc(-c2nc(-c3ccccc3)co2)cc1)c1cccs1 | 3

From PubChem
